# Data as given in PubChem BioAssay.
# Activity calls are given as the source filed them.
# Assays:
# [1] = tested on: Plasmodium falciparum Sir2 (PF13_0152, Sir2A); assay: Plasmodium falciparum Sir2A binding compounds – biochemical, small-molecule microarray, 635 nm fluorescence, primary screen (AID 1098); settings: fluorescence 635 nm, higher = more signal;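 further: score merges spot fluorescence intensity with its signal-to-noise ratio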
# [2] = probe aDKK1 binding to arrayed compounds – biochemical, biotinylated probe, 635/667 nm fluorescence, primary screen (AID 1099); settings: small-molecule microarray, higher = more signal;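 further: score merges 667nm spot fluorescence with signal to noise across triplicate slides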
# [3] = probe aCHRDL2 binding to arrayed compounds – biochemical, biotinylated probe, 635/667 nm fluorescence, primary screen (AID 1100); settings: small-molecule microarray, higher = more signal
# [4] = change in splice reporter luminescence, either direction, cell-based, HEK293, spliceosome inhibition project, primary screen (AID 1101); settings: HEK293 splicing luciferase reporter, 24 h, higher = more signal, called active from +8 up or from −8 down;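 further: HEK293 cells carrying a splicing-competent luciferase reporter gene; test concentration not given here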
# [5] = molecular target: Fibroblast growth factor 10 (Homo sapiens) (UniProt O15520); assay: compounds binding fibroblast growth factor 10 – biochemical, small-molecule microarray, 635 nm fluorescence, primary screen (AID 1102); settings: FGF10 binding, fluorescence 635 nm, higher = more signal
# [6] = tested on: glycogen synthase kinase-3 (GSK3A per assay name; protocol says GSK3B); assay: compounds binding glycogen synthase kinase-3 – biochemical, small-molecule microarray, 635 nm fluorescence, GSK3A, primary screen (AID 1103); settings: fluorescence 635 nm, higher = more signal; further: the record names both GSK3A and GSK3B
# [7] = molecular target: Epidermal growth factor receptor (Homo sapiens) (UniProt P00533); assay: compounds binding epidermal growth factor receptor – biochemical, small-molecule microarray, 635 nm fluorescence, primary screen (AID 1104); settings: EGFR binding, higher = more signal;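 further: score merges 667 nm emission intensity with spot signal to noise over triplicate slides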
# [8] = molecular target: Follistatin-related protein 3 (Homo sapiens) (UniProt O95633); assay: compounds binding follistatin-related protein 3 – biochemical, small-molecule microarray, 635 nm fluorescence, primary screen (AID 1105); settings: FSTL3 binding, higher = more signal;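 further: score merges emission near 667 nm and signal to noise per printed spot across three slides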
# [9] = molecular target: Dickkopf-related protein 1 (Homo sapiens) (UniProt O94907); assay: small molecules binding DKK1 protein – biochemical, small-molecule microarray, 635 nm fluorescence scan, primary screen (AID 1106); settings: higher = more signal;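 further: score merges emission near 667 nm with signal to noise over three replicate slides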
# [10] = tested on: Inhibin beta A chain (activin A); assay: small molecules binding activin A – biochemical, small-molecule microarray, 635 nm fluorescence scan, primary screen (AID 1107); settings: INHBA, higher = more signal;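 further: mouse activin A protein probed at 4.33 µg/mL on printed slides; score merges bound-protein fluorescence near 667 nm with spot signal-to-noise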
# [11] = tested on: Human papillomavirus type 1a protein E7 (residues 44-93); assay: small molecules binding HPV E7 44-93 – biochemical, small-molecule microarray, residues 44-93, 635 nm fluorescence, primary screen (AID 1108); settings: fluorescence 635 nm, higher = more signal;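 further: E7 fragment applied at 1 µg/mL in TBST for 1 h at 4 C; score combines spot fluorescence with its signal to noise ratio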
# [12] = hepatitis C replication reporter changes, two-sided – Huh7 cells, luciferase reporter, HCV replication inhibitor project, primary screen (AID 1109); settings: Huh7 HCV replicon luciferase reporter, 48 h; higher = more signal;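 further: huh7 hepatoma cells harbouring a luciferase neomycin HCV replicon reporter; luciferase luminescence as measure of HCV replicon replication; test concentration not given here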
# [13] = molecular target: Left-right determination factor 2 (Homo sapiens) (UniProt O00292); assay: small molecules binding LEFTY2 protein – biochemical, small-molecule microarray, 635 nm fluorescence scan, primary screen (AID 1110); settings: higher = more signal
# [14] = molecular target: Calmodulin-1 (Homo sapiens) (UniProt P0DP23); assay: small molecules binding calmodulin-1 with EGTA – biochemical, small-molecule microarray, Cy5-labelled CALM1, profiling panel (AID 1111); settings: Cy5-CALM1 binding fluorescence, higher = more signal;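 further: labelled calmodulin applied in Tris saline Tween buffer holding calcium plus EGTA and DTT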
# [15] = molecular target: Calmodulin-1 (Homo sapiens) (UniProt P0DP23); assay: small molecules binding Ca-loaded calmodulin-1 – biochemical, small-molecule microarray, Cy5-labelled CALM1, plus calcium, artefact control for SMM control-protein annotation, profiling panel (AID 1112); settings: Cy5-CALM1 binding fluorescence, higher = more signal;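 further: score merges spot fluorescence with signal to noise from triplicate slides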
# [16] = probe aWnt5a binding to arrayed compounds – biochemical, biotinylated probe, 635/667 nm fluorescence, primary screen (AID 1113); settings: small-molecule microarray, higher = more signal;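 further: score merges 667 nm fluorescence intensity with signal-to-noise per printed feature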
# [17] = probe aShh binding to arrayed compounds – biochemical, biotinylated probe, 635/667 nm fluorescence, primary screen (AID 1114); settings: small-molecule microarray, higher = more signal;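 further: probe is biotin-labelled aShh protein from a stem cell growth factor screen; measures binding of labelled protein to compounds printed on the slide; score merges feature fluorescence at 667 nm with signal-to-noise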
# [18] = probe aNog binding to arrayed compounds – biochemical, biotinylated probe, 635/667 nm fluorescence, primary screen (AID 1115); settings: small-molecule microarray, higher = more signal;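 further: probe is biotinylated aNog protein used at 0.15 µg/mL for 1 h at 4 C; z-score combines 667 nm fluorescence of each spot with its signal to noise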
# [19] = molecular target: Torsin-1A-interacting protein 1 (Homo sapiens) (UniProt Q5JTV8); assay: compound microarray binding of lysate hLAP1 – cell lysate, small-molecule microarray, COS7 lysate, 635/667 nm fluorescence, primary screen (AID 1116); settings: 635 nm fluorescence, higher = more signal
# [20] = molecular target: Alpha-bungarotoxin (Bungarus multicinctus) (UniProt P60615); assay: compounds binding labelled alpha-BTX control protein – biochemical, small-molecule microarray, Alexa647 label, 635/667 nm fluorescence, artefact control for SMM control protein annotation, profiling panel (AID 1117); settings: alpha-BTX-A647 binding fluorescence, higher = more signal
# Chain of Alpha-bungarotoxin (Bungarus multicinctus) (P60615 whole entry, looked up): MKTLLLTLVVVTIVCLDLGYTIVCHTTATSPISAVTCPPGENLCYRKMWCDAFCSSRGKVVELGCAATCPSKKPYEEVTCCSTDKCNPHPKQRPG
# Chain of Left-right determination factor 2 (Homo sapiens) (O00292 whole entry, looked up): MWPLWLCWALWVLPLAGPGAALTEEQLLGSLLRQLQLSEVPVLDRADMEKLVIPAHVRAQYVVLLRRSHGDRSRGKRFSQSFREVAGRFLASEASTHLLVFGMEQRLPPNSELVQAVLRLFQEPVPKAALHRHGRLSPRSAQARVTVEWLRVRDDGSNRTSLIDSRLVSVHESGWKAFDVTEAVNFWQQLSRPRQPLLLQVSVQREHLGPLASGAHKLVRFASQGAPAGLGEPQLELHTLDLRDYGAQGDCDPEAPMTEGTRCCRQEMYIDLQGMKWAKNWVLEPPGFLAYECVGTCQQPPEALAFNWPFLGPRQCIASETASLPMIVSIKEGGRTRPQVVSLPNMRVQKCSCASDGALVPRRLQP
# Chain of Torsin-1A-interacting protein 1 (Homo sapiens) (Q5JTV8 whole entry, looked up): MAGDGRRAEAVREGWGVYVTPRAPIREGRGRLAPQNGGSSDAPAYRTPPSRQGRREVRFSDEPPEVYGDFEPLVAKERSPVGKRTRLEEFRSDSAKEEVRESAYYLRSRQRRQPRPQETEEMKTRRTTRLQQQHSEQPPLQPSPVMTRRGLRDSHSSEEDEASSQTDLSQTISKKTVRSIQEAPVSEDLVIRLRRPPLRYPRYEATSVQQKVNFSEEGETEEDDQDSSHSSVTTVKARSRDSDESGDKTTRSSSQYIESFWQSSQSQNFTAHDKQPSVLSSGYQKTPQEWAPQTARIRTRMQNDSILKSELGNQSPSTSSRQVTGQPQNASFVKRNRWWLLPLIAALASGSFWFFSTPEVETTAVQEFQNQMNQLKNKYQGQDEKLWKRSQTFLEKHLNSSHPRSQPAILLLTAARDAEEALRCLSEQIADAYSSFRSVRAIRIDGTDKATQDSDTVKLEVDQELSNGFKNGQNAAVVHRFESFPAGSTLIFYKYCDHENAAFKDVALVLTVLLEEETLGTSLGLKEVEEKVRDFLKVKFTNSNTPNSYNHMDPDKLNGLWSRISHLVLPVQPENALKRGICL
# Chain of Epidermal growth factor receptor (Homo sapiens) (P00533 whole entry, looked up): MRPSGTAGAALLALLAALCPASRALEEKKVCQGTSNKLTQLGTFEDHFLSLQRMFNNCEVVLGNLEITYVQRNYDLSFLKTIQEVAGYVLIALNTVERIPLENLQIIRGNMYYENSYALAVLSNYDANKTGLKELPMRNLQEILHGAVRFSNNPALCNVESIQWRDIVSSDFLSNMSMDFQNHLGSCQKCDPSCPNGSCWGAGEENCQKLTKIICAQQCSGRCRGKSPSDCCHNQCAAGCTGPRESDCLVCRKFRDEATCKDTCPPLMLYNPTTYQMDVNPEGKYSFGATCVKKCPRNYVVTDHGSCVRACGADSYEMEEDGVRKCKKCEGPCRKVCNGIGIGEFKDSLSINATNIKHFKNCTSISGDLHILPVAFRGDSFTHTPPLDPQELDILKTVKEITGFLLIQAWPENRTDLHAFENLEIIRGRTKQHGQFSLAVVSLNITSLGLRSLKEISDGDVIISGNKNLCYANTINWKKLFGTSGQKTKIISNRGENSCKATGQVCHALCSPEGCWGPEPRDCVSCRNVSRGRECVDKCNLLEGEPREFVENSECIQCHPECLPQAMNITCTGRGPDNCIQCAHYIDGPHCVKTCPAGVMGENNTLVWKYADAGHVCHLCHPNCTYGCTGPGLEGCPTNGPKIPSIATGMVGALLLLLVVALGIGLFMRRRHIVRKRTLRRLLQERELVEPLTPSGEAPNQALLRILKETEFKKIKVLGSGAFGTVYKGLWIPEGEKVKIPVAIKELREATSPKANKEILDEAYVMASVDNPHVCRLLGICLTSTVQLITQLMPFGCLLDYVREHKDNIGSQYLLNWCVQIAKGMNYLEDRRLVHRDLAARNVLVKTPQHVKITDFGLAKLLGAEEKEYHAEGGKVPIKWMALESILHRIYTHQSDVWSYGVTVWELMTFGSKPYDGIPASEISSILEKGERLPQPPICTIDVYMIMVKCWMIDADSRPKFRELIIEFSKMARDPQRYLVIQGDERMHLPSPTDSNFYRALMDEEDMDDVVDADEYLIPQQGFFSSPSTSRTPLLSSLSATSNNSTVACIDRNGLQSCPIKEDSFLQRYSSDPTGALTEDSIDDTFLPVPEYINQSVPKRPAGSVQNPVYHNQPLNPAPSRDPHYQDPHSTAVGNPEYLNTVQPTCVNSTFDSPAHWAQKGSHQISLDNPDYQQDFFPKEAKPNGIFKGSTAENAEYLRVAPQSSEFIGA
# Chain of Fibroblast growth factor 10 (Homo sapiens) (O15520 whole entry, looked up): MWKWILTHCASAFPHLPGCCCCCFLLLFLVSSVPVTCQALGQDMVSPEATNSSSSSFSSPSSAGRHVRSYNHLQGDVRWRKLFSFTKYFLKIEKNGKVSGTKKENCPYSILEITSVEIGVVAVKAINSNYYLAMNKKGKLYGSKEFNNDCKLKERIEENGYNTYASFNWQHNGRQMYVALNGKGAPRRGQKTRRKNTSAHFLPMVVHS
# Chain of Follistatin-related protein 3 (Homo sapiens) (O95633 whole entry, looked up): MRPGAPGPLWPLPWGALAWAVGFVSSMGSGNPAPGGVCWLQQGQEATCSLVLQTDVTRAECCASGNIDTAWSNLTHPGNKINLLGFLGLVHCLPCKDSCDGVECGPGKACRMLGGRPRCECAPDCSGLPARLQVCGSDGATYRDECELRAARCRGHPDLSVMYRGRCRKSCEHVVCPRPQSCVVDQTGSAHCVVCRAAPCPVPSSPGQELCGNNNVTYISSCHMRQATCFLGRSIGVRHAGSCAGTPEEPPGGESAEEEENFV
# Chain of Dickkopf-related protein 1 (Homo sapiens) (O94907 whole entry, looked up): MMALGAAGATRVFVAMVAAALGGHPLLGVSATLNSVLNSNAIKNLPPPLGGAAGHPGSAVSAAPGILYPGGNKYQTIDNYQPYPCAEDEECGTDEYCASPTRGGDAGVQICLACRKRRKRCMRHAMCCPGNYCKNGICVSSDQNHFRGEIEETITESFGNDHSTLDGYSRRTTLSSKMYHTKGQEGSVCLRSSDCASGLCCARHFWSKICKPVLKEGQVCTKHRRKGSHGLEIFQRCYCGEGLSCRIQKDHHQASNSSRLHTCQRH
SMILES,composite z-score [1],composite z-score [2],composite z-score [3],z-score [4],composite z-score [5],composite z-score [6],composite z-score [7],composite z-score [8],composite z-score [9],composite z-score [10],composite z-score [11],z-score [12],composite z-score [13],composite z-score [14],composite z-score [15],composite z-score [16],composite z-score [17],composite z-score [18],composite z-score [19],composite z-score [20]
CCC=CCCC(OC(=O)c1ccc(Br)cc1)C1=CCCCC1=O (stereo not given),0.964,-0.305,0.457,0.798 (inactive),0.681,0.166,0.718,1.05,0.592,1.55,1.17,-2.38,0.664,-1.06,-1.54,-0.0512,-0.124,-0.198,0.221,0.654
CC(C)CON=C1[C@H]2CCn3c(=O)n(Cc4cc5c(cc4Cl)OCO5)c(=O)n3[C@H]2[C@H](O)[C@@H]2O[C@H]12,0.241,-0.304,-0.641,-0.756 (inactive),0.533,0.589,0.483,0.554,0.484,0.233,0.271,0.0671,0.389,-0.0844,-0.635,-0.0758,0.0815,-0.329,0.38,0.351
CCOC(=O)[C@H](Cc1ccccc1)NC(=O)CCC1CC(OC(=O)NCCc2ccc(F)cc2)CC2(CCCC(COC(=O)NCCc3ccccc3OC)O2)O1 (stereo not given in full),1.14,-0.275,-0.556,-0.0644 (inactive),1.06,1.28,0.42,0.857,0.782,-0.314,1.37,-1.19,0.515,0.63,-0.403,-0.0236,0.0278,-0.285,0.705,0.473
CCCCC#C[C@@H]1C=C[C@H](OC(C)=O)[C@@H](COC(C)=O)O1,0.483,-0.228,-0.595,1.07 (inactive),0.46,0.244,0.137,0.44,0.124,0.589,0.713,-2.47,0.579,0.349,-0.0635,-0.118,-0.221,-0.285,0.339,0.217
O=C1CCCC=C1C(O)CCCCBr (stereo not given),1.09,0.763,0.653,-0.793 (inactive),0.404,-0.115,0.0038,1.18,0.945,1.26,0.619,-4.22,-0.0175,1.35,0.403,-0.124,0.191,-0.438,0.293,2.09
CC(CCN1CCCCc2nc(C)c(C)cc21)=NO[C@@H](C)c1cn([C@H](CO)Cc2ccccc2)nn1,0.683,-0.217,-0.46,0.16 (inactive),0.0253,0.54,0.593,0.902,1.17,0.788,0.271,-0.507,0.813,0.404,-0.0345,-0.152,-0.117,-0.397,0.691,0.414
O=C1[C@H]2[C@H]3[C@H](O)[C@H](O)CC(=NOCc4ccccc4)[C@@H]3CC[C@H]2C(=O)N1c1ccc(F)cc1F,0.0102,-0.376,-0.554,-1.29 (inactive),0.224,-0.0906,0.208,0.286,0.347,-0.178,-0.392,0.606,0.303,-0.201,-0.57,-0.0519,0.0278,0.0369,0.0133,0.297
O=C1C[C@@H](O)[C@@H](O)[C@@H]2[C@@H]3C(=O)N(C[C@@H]4CCCO4)C(=O)[C@@H]3CC[C@H]12,0.379,-0.273,-0.577,0.32 (inactive),0.508,0.671,0.531,0.601,0.542,-0.161,0.265,0.624,0.903,0.0222,-0.522,-0.0478,-0.0337,0.0309,0.224,0.384
CON=CC[C@@H]1C=C[C@H](OC(C)=O)[C@@H](COC(C)=O)O1,0.0728,-0.146,-0.0937,0.079 (inactive),0.277,0.184,0.393,0.727,0.531,1.68,-0.0635,0.569,0.533,-0.536,-0.688,0.0004,0.351,-0.0281,0.292,0.479
CCOC(=O)CCN1C(=O)[C@H]2[C@H]3[C@H](O)[C@H](O)CC(=NNC(=O)OCc4ccccc4)[C@@H]3CC[C@H]2C1=O,0.205,-0.111,-0.201,0.265 (inactive),0.709,0.323,0.188,0.993,0.516,-0.196,0.582,-0.582,0.929,0.634,-0.0903,-0.0819,-0.0035,-0.147,0.754,0.999
CO[C@@H]1COC(=O)[C@@H](C)COC(=O)[C@@H](C)NC(=O)CC=C[C@@H]1C,0.155,-0.351,-1.08,-2.29 (inactive),1.22,0.571,0.318,1.33,1.73,0.675,-1.03,-2,1.51,-0.99,-2.06,-0.2,-0.13,0.0629,0.638,-0.553
CCC1=NOC(CCC2CC(OC(=O)NCc3cccc4c3OCO4)CC3(CCCC(COC(=O)NCCc4ccccc4OC)O3)O2)C1 (stereo not given),1.09,-0.16,-0.0595,0.0991 (inactive),0.709,0.391,0.0007,0.192,0.859,0.312,1.21,-1.35,0.0276,1.21,0.712,-0.139,-0.0793,0.249,0.528,0.473
